Bioassay records (PubChem BioAssay)
Only some compounds are listed: those with a hit (about 6.1% of all), similar ones and a draw of the others.
RORgamma inh: blocks mouse ROR gamma transcriptional activity; Potency, µM (top dose mostly 53.6 µM), inactives show at the top dose activity change, negative = inhibition, actives largely listed as inhibitors; P51450; 310,000 compounds, 5.4% hits; Drosophila S2 Gal4-RORgamma UAS-luciferase reporter, 20 h; also: % is scaled to controls: 0 for no effect and ±100 for the full control effect; nearly all actives have a fitted effect of over 60% in size
Target sequence (P51450 whole entry, looked up, the tested form may be a part): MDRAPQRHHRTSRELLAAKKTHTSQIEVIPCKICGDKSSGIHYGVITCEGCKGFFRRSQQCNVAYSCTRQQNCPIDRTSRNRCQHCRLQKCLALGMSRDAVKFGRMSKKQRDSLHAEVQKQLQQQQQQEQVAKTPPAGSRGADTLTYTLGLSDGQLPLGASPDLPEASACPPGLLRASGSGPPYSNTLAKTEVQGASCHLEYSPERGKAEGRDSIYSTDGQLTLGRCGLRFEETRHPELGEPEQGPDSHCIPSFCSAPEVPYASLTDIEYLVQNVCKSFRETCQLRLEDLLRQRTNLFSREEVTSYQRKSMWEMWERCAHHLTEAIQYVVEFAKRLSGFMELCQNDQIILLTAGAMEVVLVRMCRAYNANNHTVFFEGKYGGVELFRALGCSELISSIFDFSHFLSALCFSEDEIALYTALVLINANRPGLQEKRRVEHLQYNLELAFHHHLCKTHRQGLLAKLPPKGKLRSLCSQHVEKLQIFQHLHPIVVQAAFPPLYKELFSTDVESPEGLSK
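Compounds are pin-transferred onto Drosophila Schneider cells expressing a copper-inducible Gal4–ROR gamma transactivation domain fusion. After 1 hr, copper sulfate is added to 700 uM final; luciferase is read 20 hr later.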
ATXN2 expr inh: reduces ATXN2 reporter expression in HEK-293 cells; AID 1745845; Potency, µM (top dose mostly 57 µM), for inactives: top-dose activity change, negative = inhibition, usual class: inhibitors; 360,000 compounds, 0.72% hits; HEK-293 ATXN2-luciferase reporter, luminescence, 24 h; also: % is scaled to controls: 0 for no effect and ±100 for the full control effect; nearly all actives have a fitted effect of over 55% in size
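ATXN2-luciferase reporter cells (luciferase flanked by upstream and downstream ATXN2 gene portions) were treated 24 h at 37 °C with compounds at up to 57 uM. SteadyGlo luminescence gave expression; GF-AFC fluorescence gave viability.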
HepG2 viability: HepG2 cytotoxicity, counter-screen for TGF-b inhibitors | HepG2 CAGA-GFP viability, ATP luminescence, 18 h | 410,000 compounds, 0.76% hits | Potency, µM (series often up to 46.1 µM), for inactives: at the top dose activity change, negative = cytotoxicity, most hits filed as cytotoxic
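CellTiter-Glo luminescence gave cytotoxicity after 18 hours at 37 degrees C. The cells were HepG2 CAGA-GFP in 1% FBS DMEM, stimulated with 500 pg/mL TGF-beta after compound addition. %Activity was normalised to no-cell wells (complete cell-killing) and DMSO (no toxicity), and curves were fitted and classified.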
S2 tox: reduces viability in counter-screen for ATXN expression inhibitors. S2 cells (HEK-293 line with an ATXN2-luciferase reporter) viability, CellTiter-Fluor protease fluorescence, 24 h. Potency, µM (titrated, usually from 56.7 µM), actives largely listed as cytotoxic. 400,000 compounds, 0.49% hits. AID 651635; also: nearly all actives have a fitted effect of over 40% in size
VP16 counter: inhibits Gal4-VP16 luciferase reporter, ROR gamma counter-screen; Potency, µM (doses to about 53.6 µM), inactives show at the top dose activity, negative = inhibition, actives largely listed as inhibitors; 310,000 compounds, 3.5% hits; Drosophila S2 Gal4-VP16 UAS-luciferase, luminescence, 20 h;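 also: Gal4-VP16 expression switched on by copper sulfate through the metallothionein promoter; % is scaled to controls: 0 for no effect and ±100 for the full control effect; nearly all actives have a fitted effect of over 50% in size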
TGFb inhibitor: blocks TGF-b signaling; 410,000 compounds, 1.2% hits; HepG2 CAGA-GFP TGF-b/SMAD3 reporter, GFP fluorescence, 18 h; TGF-beta stimulated, 500 pg/mL final; Potency, µM (doses to about 46.1 µM), for the others: at the top dose activity, negative = inhibition, most hits filed as inhibitors; AID 588855; also: % is scaled to controls: 0 for no effect and ±100 for the full control effect; nearly all actives have a fitted effect of over 65% in size
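GFP signal (ex488/em500-530) from TGF-beta-stimulated HEPG2 CAGA-GFP cells, 500 pg/mL final, 18 h at 37 degrees C in DMEM plus 1% FBS, normalized to unstimulated and DMSO-stimulated controls.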
Starred values were filed as active, the others as inactive; i = inactive; ? = inconclusive; . = not tested or not shown; ! = a repeat was not active; [ ] = dose if it differs, or a comment. Calls follow the shape of the dose curve; as a rule, active = well fitted curve in the direction sought with a large enough effect; inconclusive = small, poorly fitted or top-dose-only effect, or another doubt; inactive = no such curve, though single readings can be large; an effect the other way counts as inactive or inconclusive. Potency is read from the fitted curve at half-maximal effect.

SMILES | RORgamma inh | ATXN2 expr inh | HepG2 viability | S2 tox | VP16 counter | TGFb inhibitor
S=C(NCc1ccc2[nH]c3c(c2c1)CCCC3)Nc1ccccc1 | 1.78µM* | -25.5% | -78.1% | ? | 10µM* | ?
CCCCN(CCCC)CC(O)c1cc(Cl)cc2c1-c1ccc(Cl)cc1/C2=C/c1ccc(Cl)cc1 (configuration not stated) | -19.1% | 25.1µM* | . | ? | ? | .
O=c1[nH]c2ccc(NCc3ccccc3F)cc2[nH]1 | . | 5.9% | 2.6% | i | . | ?
CCC1CSC(Nc2ccc(C(=O)/C=C/c3cccc(C)c3)cc2)=N1 (configuration not stated) | -5.6%[10 µM] | -20.5% | -100.5% | i | ? | 17.8µM*
CS(=O)(=O)c1sc(C#N)c2c1C(=O)CC(c1ccccc1)C2 (configuration not stated) | 4.47µM* | 5.01µM* | -100.1% | 6.31µM* | 4.47µM* | ?
CCCCCNC(=O)N1CCC(CN(Cc2ccc(Cl)cc2)Cc2ccc([N+](=O)[O-])s2)C1 (configuration not stated) | . | 27.3µM* | . | . | . | .
O=C(NC(=S)Nc1ccccc1N1CCCCC1)c1ccccc1 | 1.41µM* | . | -14.9% | i | 7.94µM* | ?
CC1(C)CCC(C)(C)NC(=S)N1 | 8.91µM* | 0.0% | 28.3% | i | ? | 18.6%
O=c1c(-c2cc(F)cc(F)c2)nc2cnc(N3CCOCC3)nc2n1CCc1ccccc1 | 0.9% | . | . | . | 2.3% | .
CN(C(=O)c1cnc(N2CCOCC2)c2ccccc12)c1ccccc1F | . | . | 0.0% | . | . | 23.0%
Cc1ccc(OCC(=O)N/N=C\c2cn(C)c3ccccc23)c([N+](=O)[O-])c1 | 11.2µM* | 0.9% | -45.4% | i | ? | -0.5%
Cc1ccc(S(=O)(=O)Nc2nc3ccccc3nc2NCc2ccco2)cc1 | ? | 142.0% | -33.3% | i | ? | -7.1%
O=S(=O)(O)c1cc(Cl)cc(N=Nc2ccc(O)cc2O)c1O | . | ? | -1.1% | ? | . | -18.5%
Cc1ccc(/C=C/C(=O)NC2CCCCCCC2)o1 | -91.9% | 32.1% | -28.4% | i | 12.6µM* | ?
COc1cc(SC)ccc1C(=O)Nc1ccccn1 | 8.91µM* | -22.4% | -16.4% | i | 10µM* | -13.0%
Cc1nc(N)sc1-c1ccnc(Nc2ccc(N3CCOCC3)cc2)n1 | . | 10.9µM* | . | . | . | .
COc1ccc(O)c(CN2CCCN(c3nc(C)c4cc(C)c(C)cc4n3)CC2)c1 | . | . | . | i | . | .
CC(C)(C)n1ncc2c(=O)n(Cc3ccc(C#N)cc3F)cnc21 | . | . | -8.2% | . | . | -7.5%
CCCC1Cc2c(sc(NC(=S)NC(=O)c3ccccc3)c2C#N)CO1 (configuration not stated) | 4.47µM* | . | . | . | ? | .
N#Cc1c(NC(=S)NC(=O)c2ccccc2)sc2c1CCCCC2 | . | . | -44.1% | . | . | -11.1%
CC(c1ccccc1)c1nnc(NC(=O)c2ccc3c(c2)OCO3)s1 (configuration not stated) | ? | . | -29.4% | i | 0.9% | -9.8%
COc1ccc(OC)c(-c2cc(Cl)c3c(c2)CC(CNC(=O)c2cnn4cccnc24)O3)c1 (configuration not stated) | . | . | . | i | . | .
Brc1ccc2nc(-c3ccncc3)c(NC3CCCC3)n2c1 | -26.9% | -13.9%[11.3 µM] | -22.3% | i | 3.4% | -16.8%
O=C(Nc1c(C(=O)N2CCN(c3ccccc3F)CC2)oc2ccccc12)c1cccc(F)c1 | . | 11.9% | -3.0% | i | . | 10.2%
CCn1c(=O)c(C(=O)CN2CCCc3ccccc32)c(N)n(Cc2ccccc2)c1=O | 20.5% | -2.2% | -17.6% | i | 2.0% | 11.2µM*!
SMILES | RORgamma inh | ATXN2 expr inh | HepG2 viability | S2 tox | VP16 counter | TGFb inhibitor
OCC1(Cc2ccc(Cl)cc2)CCN(Cc2ccccc2F)CC1 | 10.0% | -35.4% | -26.2% | i | -0.5% | -10.0%
CN(C)S(=O)(=O)c1cccc(NC(=O)CSc2cccc3cccnc23)c1 | 10µM* | ? | 15.8µM* | . | ? | ?
Cc1cc(-c2ccccc2)c2c(=O)n(-c3ccccc3)[nH]c2n1 | -31.7% | 8.0% | -12.3% | i | 16.7% | -8.7%
Cc1cc(Oc2ccccc2)nc(-c2ccccc2)n1 | ? | 14.3% | 0.2% | i | ? | 0.0%
CCNC(=S)NNC(=O)c1cc(-c2ccc(OCC)cc2)nc2ccccc12 | 19.7% | -24.6% | 7.94µM* | i | 0.6% | 20.1%
Cc1cnc(SCc2ccccn2)nc1C1CCCN(C(=O)c2cc3ccccc3oc2=O)C1 (configuration not stated) | . | . | . | i | . | .
CCc1ccc(-n2nc(C)c3c(C)cc(=O)n(CC(=O)Nc4ccccc4C(=O)OC)c32)cc1 | . | ? | 1.7% | i | . | -10.0%
COc1cccc(N2CC(NC(=O)c3cccc(OC)c3OC)CC2=O)c1 (configuration not stated) | . | . | -17.4% | . | . | 14.2%
O=C(c1cc(-c2ccccc2)on1)N1CCOc2ccc(CN3CCN(c4ccccn4)CC3)cc2C1 | . | . | . | i | . | .
C=CCn1c(=S)[nH]c2ccccc2c1=O | 5.62µM* | 1.0% | 1.5% | i | 4.47µM* | -25.5%
C=CCn1c(SCCNC(C)=O)nc2cc(-c3ccccc3)sc2c1=O | ? | 14.9% | 0.7% | i | 1.3% | 23.8%
O=C(c1nnsc1S(=O)(=O)c1ccc(Cl)cc1)N1CCOCC1 | 2.82µM* | ? | 12.6µM* | . | 10µM* | ?
O=C(CCC1N=C2c3ccccc3N=C(SCC(=O)Nc3ccc(F)cc3)N2C1=O)NCc1cccs1 (configuration not stated) | . | . | -15.9% | . | . | 79.3%
Cc1ccccc1-c1cc(C(=O)Nc2nc3c(s2)CCCC3)c2ccccc2n1 | 10µM* | -7.0% | 12.1% | i | -17.9% | 5.5%
Cc1cccc(C(=O)N/N=C/c2ccc[nH]2)c1 | 7.94µM* | 15.2% | -0.3% | i | 12.6µM* | -12.9%
COc1cccc(CN2CCN(Cc3cccc4c3OCO4)CC2CCO)c1 (configuration not stated) | 7.08µM* | -5.6% | -6.9% | i | 7.94µM* | 2.4%
Cc1cc(=O)n2c3ccccc3n(CC(O)CN3CCCC3)c2c1C#N (configuration not stated) | -28.0% | -19.3% | -1.4% | ? | -9.1% | -9.6%
COc1ccc(CNc2nc(-c3ccccc3OC)nc3ccccc23)c(OC)c1 | 12.6µM* | . | . | . | ? | .
CCOC(=O)c1c(C)oc2ncnc(Nc3ccc(OCC)cc3)c12 | . | -0.5% | -0.4% | i | . | -1.2%
CCC1CCCCN1C(=O)CSc1nnc(-c2ccc(OC)c(OC)c2)o1 (configuration not stated) | . | -1.0% | -11.7% | i | . | -15.6%
CC(=O)CSc1nc(-c2ccccc2)c(-c2ccccc2)o1 | 6.7% | -9.1% | 1.9% | i | -8.9% | 2.4%
